Rv3671c inh: Rv3671c serine protease inhibitors, primary screen, biochemical, fluorescence polarization, M. tuberculosis H37Rv. P9WHR9. inhibition, % at 5.96 µM. 320,000 compounds, 0.048% hits. AID 2606, 2010; in the data active = inhibition above about 38%;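 note: extracellular domain of Rv3671c used as enzyme; 0% = enzyme with DMSO and 100% = no enzyme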
Mtb betalactam: beta-lactam sensitization of Mtb H37Rv, H37Rv; inhibition, % at 25 µM; 330,000 compounds, 0.27% hits; AID 434955, 2010; M. tuberculosis H37Rv growth with meropenem, percent inhibition; call rule not given here;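 note: growth measured after seven days incubation then overnight dye step; 0% = bacteria only wells and 100% = bacteria with antibiotic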
RecA splice inh: Mtb RecA intein splicing inhibitors, primary screen, biochemical, fluorescence, HTS. AID 2221, 2009. inhibition, % (test concentration not listed). 290,000 compounds, 0.75% hits. cell-free RecA intein splicing; in the data active = inhibition above about 30%;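 note: 0% = vehicle wells and 100% = reference inhibitor control wells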
TcdB inh: TcdB glycohydrolase inhibitors, primary screen, biochemical, single point, plate reader. TcdB glycohydrolase enzymatic assay. inhibition, % at 9.99 µM. 350,000 compounds, 0.24% hits. AID 652162, 2013; in the data active = inhibition above about 10%
UGM FP inh: M. tuberculosis UGM enzyme inhibitors, primary screen, biochemical, fluorescence polarization, single point; 320,000 compounds, 0.06% hits; inhibition, % at 10 µM; AID 504406, 2011; purified UGM, fluorescence polarization probe displacement; in the data active = inhibition above about 10%, passing the limit was not always enough
Target sequence (P9WIQ1 whole entry, looked up): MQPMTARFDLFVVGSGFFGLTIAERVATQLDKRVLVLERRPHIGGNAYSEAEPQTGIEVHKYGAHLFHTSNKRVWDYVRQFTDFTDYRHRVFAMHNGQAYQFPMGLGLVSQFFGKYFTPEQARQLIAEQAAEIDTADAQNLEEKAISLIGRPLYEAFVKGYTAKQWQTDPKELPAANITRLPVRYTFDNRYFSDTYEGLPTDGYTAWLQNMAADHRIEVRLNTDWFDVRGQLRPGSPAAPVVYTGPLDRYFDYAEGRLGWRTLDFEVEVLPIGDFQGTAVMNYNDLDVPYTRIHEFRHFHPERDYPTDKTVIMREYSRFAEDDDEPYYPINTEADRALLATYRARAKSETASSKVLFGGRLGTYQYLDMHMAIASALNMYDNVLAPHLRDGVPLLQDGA
MazF activator: activators of E. coli MazEF toxin-antitoxin RNase, primary screen, biochemical, fluorescence, uHTS; Endoribonuclease toxin MazF (Escherichia coli (strain K12)), P0AE70; FAM/BHQ RNA-DNA oligo cleavage fluorescence, 5 h; activation, % at 20 µM; 350,000 compounds, 0.32% hits; in the data active = activation above about 50%
The depositor's hits bear a star; ? = inconclusive; . = no result given. Rows were chosen to be rich in hits. Some 0.97% of all compounds tested hit in one or more screens of this group.

SMILES	Rv3671c inh	Mtb betalactam	RecA splice inh	TcdB inh	UGM FP inh	MazF activator
CCCCNC(=O)/C(C#N)=c1\s/c(=C\c2ccccc2OC(F)F)c(=O)n1CCCOC	1.1	4.8	-20.6	1.0	2.2	84.7*
C[C@@H]1CCCCO[C@H](CN(C)Cc2ccccc2)[C@H](C)CN([C@@H](C)CO)C(=O)c2cc(NS(=O)(=O)c3ccc(Cl)cc3)ccc2O1	.	.	.	-0.7	.	.
COC(=O)c1sc2nc(SCc3cccc(Cl)c3)n(N)c(=O)c2c1C	-5.2	1.5	-2.1	0.9	-0.6	-8.7
S=c1[nH]nc(NC2CCCCC2)s1	.	.	.	18.4*	.	4.7
CNC(=O)C[C@H]1CC[C@@H]2[C@@H](COc3ccc(NC(=O)Nc4ccc(C)cc4)cc3C(=O)N2C)O1	.	.	.	3.5	.	.
Cc1nc2c(-c3ccc(F)cc3)c(C)[nH]n2c(=O)c1Cl	2.2	91.2	42.7*	1.0	1.1	-30.1
Cc1noc(C(=O)Nc2ccc(Cl)cc2)c1Cl	4.0	-6.4	-0.3	.	-0.7	.
COc1ccccc1NS(=O)(=O)c1cccc(NC(=O)Nc2cccc(Cl)c2)c1	-298.2	1.4	1.1	.	-2.1	77.2*
C/C(CC(C)C)=N\NS(=O)(=O)c1ccc(C)c([N+](=O)[O-])c1	0.6	0.7	-2.8	-1.4	1.0	68.4*
COc1cccc(C(=O)COC(=O)c2ccc(NC(=O)c3ccccc3)cc2)c1	10.2	2.5	-1.9	22.0*	-1.6	-5.7
Cc1ccc(NS(=O)(=O)c2ccc(C)c(NC(=S)NCCN3CCOCC3)c2)c(C)c1	-1.6	-9.0	.	16.5*	1.6	2.8
CCN(CC)c1ccc2cc(-c3nnc(-c4ccccc4)o3)c(=O)oc2c1	-2.9	6.3	-27.7	.	?	900.0*
C/C=C/c1ccc([C@@H]2[C@H]3CN(Cc4ccccc4)CC(=O)N3[C@H]2CO)cc1	.	.	.	0.8	.	.
O=C(C[C@@H]1C=C[C@@H](NC(=O)CC2CC2)[C@@H](CO)O1)NCc1ccccc1	.	.	.	-0.2	.	.
COc1ccc(-c2ccc3c(c2)O[C@H](CN(C)Cc2ccccc2C(=O)O)[C@@H](C)CN([C@@H](C)CO)S3(=O)=O)cc1	.	.	.	3.1	.	.
O=C(c1ccco1)c1coc2c1cc(O)c1ccccc12	-16.9	-0.4	45.2*	-0.4	-2.3	9.7
Cc1cccc(-n2c(=O)c3ccccc3n3c(=S)[nH]nc23)c1C	2.5	1.5	-1.9	12.1*	-0.3	4.6
Cc1ccc(N/C(N)=N/c2nc(C)cc(C)n2)cc1	-2.9	98.9	4.9	.	.	12.8
CNC(=O)C[C@H]1CC[C@@H]2[C@H](COc3ccc(NC(=O)Nc4ccc(C)cc4)cc3C(=O)N2C)O1	.	.	.	10.7*	.	.
CN1c2ccc(-c3ccccc3)cc2[C@H]2[C@H](CCN2C(=O)CN2CCOCC2)[C@@H]1CO	.	.	.	-0.8	.	.
CC1Nc2ncnc(N3CCc4ccccc4C3)c2N(Cc2ccc(Cl)cc2)C1=O (configuration not stated)	-18.5	0.0	31.6*	2.4	-1.9	-24.6
O=c1[nH]nc(Cc2ccc3ccccc3n2)c2ccccc12	-1.3	13.4	-1.8	.	-1.8	73.7*
COc1ccccc1NS(=O)(=O)c1cccc(NC(=O)NCCCl)c1	4.9	-6.9	2.5	1.9	-3.2	-12.4
C[C@H](CO)N1C[C@H](C)[C@H](CN(C)S(C)(=O)=O)OCc2cnnn2CCCC1=O	.	.	.	0.9	.	68.0*
Cc1noc(C)c1NC(=O)Nc1ccc2c(c1)C(=O)N([C@H](C)CO)C[C@H](C)[C@H](CN(C)Cc1ccc(Cl)c(Cl)c1)OCCCC[C@H](C)O2	.	.	.	0.0	.	.
SMILES	Rv3671c inh	Mtb betalactam	RecA splice inh	TcdB inh	UGM FP inh	MazF activator
C[C@H]1CN([C@@H](C)CO)C(=O)Cc2cc(NC(=O)Cc3ccccc3)ccc2O[C@H]1CN(C)S(C)(=O)=O	.	.	.	-0.3	.	.
O=C1C(=Cc2cccn2-c2ccc(O)cc2)C(=O)c2ccccc21	-10.6	2.6	2.2	.	2.5	262.8*
CS(=O)(=O)Nc1ccc2c(c1)[C@@H]1C[C@@H](CC(=O)NCc3ccccn3)O[C@@H](CO)[C@@H]1O2	.	.	.	-0.4	.	.
Cc1sc(NC(=O)CSc2n[nH]c(N)n2)c(C#N)c1C	.	.	.	0.7	.	52.7*
CCOC(=O)Cn1nc(-c2ccccc2)nc1-c1ccccc1	-0.3	99.3	0.8	.	0.4	3.0
Cc1ccc(S(=O)(=O)NC(=O)c2ccc(-c3ccc(-c4ccccc4)cc3)o2)c(C)c1	-14.1	-4.1	36.4*	.	1.2	.
